What is called inhibition is the change of the read-out against control, counted positive when it falls.

The campaign covered roughly 320,000 compounds. About 1,300 (0.41%) were called active. Inconclusive results (about 3%) are left out. The rule behind the calls is not given here. Not all results are given here. Results with a measured potency or affinity are listed apart.

A short description of this assay: growth inhibition of non-replicating M. tuberculosis (AID 488890).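 Note: plate controls were DMSO cells for no effect and high antibiotic wells for full effect.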 The note with it: Mycobacterium tuberculosis non-replicating, at 25 µM, stronger effect = higher value.
`O=C(O)c1cc2c(N3CCC(Cc4ccccc4)CC3)ncnc2s1`: the inhibition amounted to 11.8%.
The figure for `c1ccc2c(Cn3ccnc3)cccc2c1` is -22.3%; for `CN(C)C1=NC[C@H](Cc2ccccc2)N1CCCC1CCCC1` it is 77%; for `NC1=NC[C@H](Cc2ccc(O)cc2)N1CCc1cccc(F)c1` it is 1.77%.
Next, `NC1=NC[C@H](Cc2ccccc2)N1CC1CCCCC1`: 17%; `NC1=NC[C@@H](Cc2ccc(O)cc2)N1CCc1cccc2ccccc12`: 64.2%; `CC(C)C[C@H]1CN=C(Nc2ccccc2)N1CCC1CCCCC1`: 25.8%.
On to `CC(C)C[C@H]1CN=C(Nc2ccccc2)N1CCC1CCCC1`, for which the inhibition is 65.2%.
Next, `CCC(=O)N1CCc2cc(S(=O)(=O)N3CCN(c4cc(C)ccc4C)CC3)ccc21`: -5.69%.
Next, `COc1ccc(-c2cn3nc(C)c(C)nc3n2)cc1OC`: -17%.
With `Cc1nnc(Sc2c(-c3ccccc3)c3ccc(Cl)cc3[nH]c2=O)s1`, the inhibition turned out to be 31.4%.
The figure for `CC(=O)Nc1nnc(C2=COCCO2)o1` is 3.17%.
The figure for `CN(C)c1ccc(C(=O)Nc2nnc(C3=COCCO3)o2)cc1` is -3.42%; for `COc1ccc(C(=O)Nc2nnc(C3=COCCO3)o2)cc1OC` it is -10.9%.
Next, `CS(=O)(=O)c1cccc(C(=O)Nc2nnc(C3=COCCO3)o2)c1`: 22.2%.
In the case of `O=C(Nc1nnc(C2=COCCO2)o1)c1ccc(S(=O)(=O)N2CCCC2)cc1`, the inhibition came to 6.48%.
Next, `COc1cc(C(=O)Nc2nnc(C3=COCCO3)o2)cc(OC)c1OC`: -6.31%; `O=C(O)CN1C(=O)c2cccc3c(Br)ccc1c23`: 2.53%.
Next, `CCOC(=O)Cn1nnnc1CN(CCc1ccccc1)Cc1cc2cc(CC)ccc2[nH]c1=O`: -14.2%.
The figure for `COc1ccc(Nc2nc3cc(C)ccc3cc2C#N)c(OC)c1` is -16.1%; for `Cc1cc(NC(=O)Cn2nnc3sc4c(c3c2=O)CCCC4)no1` it is 9.47%; for `CCCn1c(C(C)NC(=O)c2ccccc2)n[nH]c1=S` (configuration not stated) it is 13.1%.
In the case of `COc1cccc(-c2ccc(NC(=O)C3CCCN(Cc4nccn4C)C3)cc2)c1` (configuration not stated), the inhibition was 58%.
The figure for `O=C(Nc1cc(Cl)ccc1-n1cncn1)c1cc(F)c(F)c(F)c1F` is 14%; for `COc1cc(/C=C2\SC(=O)N(CC(=O)Nc3ccc(C)cc3)C2=O)cc(Cl)c1OCC(=O)O` it is 12.1%.
Next, `O=C(NCc1cccs1)c1ccccc1`: 64.8%.
Next, `CCCCNC(=O)Cc1ccc(Br)cc1`: 74%; `O=C(NCC1CCN(C(=O)c2ccc([N+](=O)[O-])cc2)CC1)c1ccc([N+](=O)[O-])cc1`: 4.24%.
For the compound `O=C(NCCNC(=O)c1ccc(Br)o1)c1ccc(Br)o1`, the inhibition is -3.49%.
As for `O=C(NCCCCc1ccccc1)c1ccc(Br)o1`, the inhibition was found to be 45.4%.
On to `Cc1ccc(CC(=O)NCCCc2ccccc2)cc1`, for which the inhibition came out at 21.6%.
With `O=C(CCNC(=O)c1ccc([N+](=O)[O-])cc1)NCc1cccs1`, the inhibition is -8.88%.
`O=C(NCC1CCCCC1)c1cccc([N+](=O)[O-])c1`: the inhibition is 69.2%.
The figure for `C=CCC[C@@H](Cc1ccc(F)cc1)C(=O)OC[C@@H](Cc1c[nH]c2ccccc12)NC(=O)[C@H](CC=C)CC(=O)N[C@H](CO)Cc1ccccc1` is -0.91%.
With `CCCCOc1ccc(C(=O)OCC(=O)c2c(N)n(C)c(=O)n(C)c2=O)cc1`, the inhibition was found to be 27.4%.
Next, `O=C(NCCCn1ccnc1)c1cccc(Br)c1`: -17.6%.
The figure for `COCC(=O)Nc1nc2n(n1)C(c1ccccc1Cl)CC(c1ccc(OC)cc1)N2` (configuration not stated) is 24.1%.
On to `COC(=O)c1ccc(CS(=O)(=O)c2ccccc2C)o1`, for which the inhibition is 2.59%.
The figure for `CCCn1c(N)c(C(=O)CSc2nc3ccccc3c(=O)n2Cc2ccccc2)c(=O)[nH]c1=O` is 21%; for `COc1ccc(/C=N/NC(=O)c2ccn[nH]2)cc1Cn1cc([N+](=O)[O-])cn1` it is -4.11%; for `O=C(Nc1ccc(Cl)cn1)c1cc2c(s1)-c1ccccc1OC2` it is 27.1%.
As to `O=C(NCc1ccncc1)c1ccc(Br)o1`, the inhibition turned out to be 12.8%.
The figure for `O=C(NCCNC1CCCCC1)c1ccco1` is -9.39%; for `O=C(NCc1ccccc1)c1ccc(Br)o1` it is 77.6%; for `O=C(CNC(=O)c1ccco1)NC1CCCCCC1` it is 5.43%.
Next, `O=C(O)c1ccc(CNC(=O)c2ccc(Br)o2)cc1`: 21.4%; `O=C(CNC(=O)c1ccc(Br)o1)NCc1ccc(F)cc1`: 23.3%.
Next, `C=CCn1c(O)c(C(CC)=Nc2cc(OC)ccc2OC)c(=O)[nH]c1=O`: 7.07%.
For the compound `CCNC(=S)NNC(=O)c1ccccc1OC(F)F`, the inhibition was -5.06%.
Turning to `COc1ccc(CC(C(=O)Nc2ccc(OC)cc2)c2nn[nH]n2)cc1` (configuration not stated), the inhibition worked out at 8.92%.
On to `Cc1cc(=O)oc2cc(NC(=S)NCc3cccnc3)ccc12`, for which the inhibition was -4.07%.
The figure for `CCCC(=O)c1cc2c(cc1NC(=O)c1ccccc1F)OCCO2` is 4.71%; for `CC(=O)N1CCc2c(sc3c2c(=O)n(-c2ccccc2)c(=O)n3Cc2ccccc2Cl)C1` it is -8.11%; for `O=C(NCCCn1ccnc1)Nc1ccc2c(c1)OCO2` it is -2.69%.
The figure for `Cc1cc(C)c(NC(=O)C2=COCCO2)c(C)c1` is -16.1%; for `Cc1cc(C)c(-c2csc(NC(=O)C3=COCCO3)n2)c(C)c1` it is 34.2%; for `Cc1nc(-c2ccc(-n3nncc3-c3ccco3)cc2)cs1` it is 58.1%.
Next, `Cc1ccc(C(=O)O/N=C(\N)Cc2cccs2)c(Cl)c1`: 60.4%.
Regarding `C#CCOCCOCCOCCNc1nc(N2CCN(C(=O)[C@H](CCC(=O)O)n3cc(C(N)CC(C)C)nn3)CC2)nc(N2CCN(C(=O)[C@H](CCC(=O)O)n3cc(C(N)[C@H](C)CC)nn3)CC2)n1` (some centres not stated), the inhibition is -2.67%.
The figure for `CCc1nc(CN2CCN(c3cc(C(F)(F)F)ccn3)CC2)c(C)[nH]1` is 20.5%.
The figure for `CCN(CC)CCNC(=O)c1cc2c(-c3ccc(Cl)cc3)nn(C)c2s1` is 67.4%; for `CCCCN(CC)CCCNC(=O)c1cc2c(-c3ccc(OC)c(OC)c3)nn(C)c2s1` it is 34.8%; for `Cc1nc(C(=O)N(C)C)nn1-c1ccc(Cl)cc1Cl` it is -3%.
The figure for `COc1ccc(NC(=O)C2=Cc3ccccc3OC2)cc1` is 76.7%.
Take `COc1ccc(C(CNC(=O)CSc2ccc(Br)cc2C)N2CCOCC2)cc1` (configuration not stated): the inhibition turned out to be 7.11%.
Next, `CCN1C(=O)/C(=C\N(C(C)=O)c2ccccc2)OC1=S`: 6.17%; `CCc1nc(N(CC)CC)c2oc3ccccc3c2n1`: 25.6%.
On to `c1ccc(Oc2nc(-c3cccnc3)nc3ccccc23)cc1`, for which the inhibition amounted to 18.6%.
Next, `Cc1ccc(Oc2nc(-c3cccnc3)nc3ccccc23)c([N+](=O)[O-])n1`: -3.06%; `Fc1ccc(F)c(NC2=NCCCCC2)c1`: -19%.
For the compound `O=C(NNC1=C(C(=O)C(F)(F)F)CCC1)c1cccnc1`, the inhibition is -16.6%.
The figure for `O=C(NNC1=C(C(=O)C(F)(F)F)CCC1)c1ccncc1` is 56.2%; for `COc1ccccc1C(=O)NNC1=C(C(=O)C(F)(F)F)CCC1` it is 77.4%.
The figure for `O=C(NNC1=C(C(=O)C(F)(F)F)CCC1)c1cccc(O)c1` is 58.3%; for `Cc1ccc(CNC(=O)CN(c2ccc(C(C)C)cc2)S(=O)(=O)c2c(C)noc2C)cc1` it is 7.31%; for `Cc1ccsc1/C=N/NC(=O)Cn1nc(C)c([N+](=O)[O-])c1C` it is -14.9%.
The figure for `COc1ccccc1N1C[C@@H]2C[C@@H](c3ccco3)N3CCC[C@@]23C1=O` is 14.9%.
For the compound `COC(=O)C1=C(N)Oc2cc(C)n(CC3CCCO3)c(=O)c2C1c1ccccc1` (configuration not stated), the inhibition came to 2.48%.
The figure for `Cc1ccnc(NC(=O)C2CCN(S(=O)(=O)c3cccc4nonc34)CC2)c1` is 9.48%; for `Cc1ccccc1NC(=O)c1cccc(S(=O)(=O)Nc2cccc(C(=O)O)c2)c1` it is 19.2%; for `CC1(C)Oc2ccc(C(=O)NN)cc2NC1=O` it is 9.35%.
The figure for `CC1=C/C(=C\c2ccc3c(c2)OCO3)C(=O)S1` is 31.9%.
Consider `COc1ccc(/C=C2\N=C(SC)SC2=O)cc1OC`, for which the inhibition came out at 76.1%.
With `CC1(C)CC(=O)C(C=Nc2ccc(N)cc2)=C(O)C1`, the inhibition turned out to be 23.2%.
Next, `CCOc1ccc(N=CC2=C(O)CC(C)(C)CC2=O)cc1`: 31.2%; `CCOc1cc(C2NCc3ccccc3-n3cccc32)ccc1OC` (configuration not stated): 1.16%; `O=C1CN(C(=O)COC(=O)CCC(=O)c2ccc(Cl)cc2)c2ccccc2N1`: 16.1%.
The figure for `COc1ccc(CNCc2ccc3ccccc3c2)c(OC)c1` is 23.2%; for `COc1cccc(CNCc2ccc(OC)cc2OC)c1` it is 16.2%.
Consider `COc1ccc(C)cc1NC(=O)c1sc2ncn(CC(=O)N3CCCCC3)c(=O)c2c1C`, for which the inhibition is -1.26%.
For `Cc1nc2ccc(NC(=O)c3ccc(C)c(S(=O)(=O)N4CCOCC4)c3)cc2s1`, the inhibition worked out at 29.1%.
Take `CCN1CCC(O)(c2ccccc2)C(C(=O)c2ccccc2)C1` (configuration not stated): the inhibition is 3.22%.
As to `CC1C(C)C(O)(c2ccccc2)CCN1C` (configuration not stated), the inhibition is -18.2%.
Next, `OC(c1ccccc1)C1CN(Cc2ccccc2)CCC1(O)c1ccccc1` (configuration not stated): 16.7%; `OC1(c2ccccc2)CCN(Cc2ccccc2)CC1`: -5.95%; `O=C(NCc1ccco1)[C@@H]1CSC2c3ccccc3C(=O)N21` (some centres not stated): -2.9%.
The figure for `CCCN(CC(=O)Nc1ccccc1OC)C(=O)c1ccc(=O)[nH]c1` is -2.3%.
The figure for `NC(=O)C1CCN(C(=S)c2ccc(-c3ccc(Br)cc3)o2)CC1` is 76.2%; for `S=C(c1ccc(-c2ccc(Br)cc2)o1)N1CCOCC1` it is 74%.
As to `CN1CCN(c2ccccc2NC(=O)c2ccc(-c3ccc(Br)cc3)o2)CC1`, the inhibition came out at 7.26%.
In the case of `CN1CCN(c2ccc(NC(=O)c3ccc(Br)o3)cc2)CC1`, the inhibition is -1.79%.
The figure for `CN1CCN(c2ccc(NC(=O)c3ccc(-c4ccccc4F)o3)cc2)CC1` is 79.5%.
The figure for `CS(=O)(=O)N1CCN(c2ccc(NC(=O)c3ccc(-c4ccc(Cl)cc4)o3)cc2)CC1` is -19.8%; for `COC(=O)c1ccccc1NC(=O)CSc1ccc(C)cc1` it is 66.9%; for `Cc1onc(-c2c(Cl)cccc2Cl)c1C(=O)NC(=S)Nc1sc2c(c1C(N)=O)CCC(C)C2` (configuration not stated) it is 1.7%.
For the compound `Cc1ccccc1C(=O)NC(=S)NC1CCSC1=O` (configuration not stated), the inhibition was found to be 6.25%.
For `COc1ccc(NS(=O)(=O)c2ccc(NC(=S)NC(=O)c3ccc(Br)cc3)cc2)nn1`, the inhibition came to 52.8%.
The figure for `CSCCC(NC(N)=O)C(=O)Nc1ccc(C)cc1` (configuration not stated) is -6.3%; for `COc1ccc2cc3c(nc2c1)OCC3` it is 52%.
Next, `Cc1ccc2cc3c(nc2c1)N(c1ccccc1)CC3`: -3.46%; `CCOC(=O)NC(=O)/C(N=Nc1cccc(C(F)(F)F)c1)=C(\C)O`: 22.5%.
The figure for `COc1ccc(NC(=O)COC(=O)CN2C(=O)C3CC=CCC3C2=O)c([N+](=O)[O-])c1` (configuration not stated) is 3.95%.

(Values after PubChem BioAssay AID488890 (Southern Research Specialized Biocontainment Screening …, 2010).)
